# Screening results as filed in PubChem.
# PI5P4Ka inh: PI5P4K alpha (human) kinase inhibition; P48426; PI5P4Kalpha enzyme, ADP-Glo luminescence, 60 min; active compounds read low; max response, %; actives 1.2% (n = 330,000); AID 652105; active = max response of -50% or lower; inconclusive = between -30% and -50%; inactive = -30% or higher; also: value at the top dose of about 77 µM
#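 ADP-Glo luminescence end-point after a 60 min room-temperature kinase reaction. PI5P4Kalpha and substrate in HEPES pH 7.4 buffer with EGTA, 0.1% CHAPS and 5% DMSO; ATP at 5 microM final.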
# PI4K2A block: blocks human PI4K2A kinase activity; Q9BTU6; purified PI4K2A, ADP-Glo luminescence, 1 h; active compounds read low; activity change, negative = inhibition, % at 76.9 µM; actives 0.13% (n = 420,000); AID 1346378; in the data active = activity change below about -50%; inconclusive = mostly about -30% to -49%;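 also: -100% = wells without enzyme as full effect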
#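 PI4K2A activity was measured by ADP-Glo luminescence: enzyme (4 ug/mL stock) and phosphatidylinositol (1.2 mM stock) in Tris pH 7.5/MgCl2/EGTA/Triton X-100 buffer were reacted with ATP (300 microM stock) for one hour at ambient temperature.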
# PGK inhibitor: T. brucei PGK inhibition. Potency, µM (highest dose often 57.5 µM), for the others: at the top dose activity change, negative = inhibition, actives largely listed as inhibitors. AID 602233. P07378. PGK/GAPDH coupled, Kinase-Glo luminescence, 60 min. actives 0.043% (n = 380,000); also: potency is read from the fitted curve at half-maximal effect; nearly all actives have a fitted effect of over 60% in size
# Target sequence (P07378 whole entry, looked up): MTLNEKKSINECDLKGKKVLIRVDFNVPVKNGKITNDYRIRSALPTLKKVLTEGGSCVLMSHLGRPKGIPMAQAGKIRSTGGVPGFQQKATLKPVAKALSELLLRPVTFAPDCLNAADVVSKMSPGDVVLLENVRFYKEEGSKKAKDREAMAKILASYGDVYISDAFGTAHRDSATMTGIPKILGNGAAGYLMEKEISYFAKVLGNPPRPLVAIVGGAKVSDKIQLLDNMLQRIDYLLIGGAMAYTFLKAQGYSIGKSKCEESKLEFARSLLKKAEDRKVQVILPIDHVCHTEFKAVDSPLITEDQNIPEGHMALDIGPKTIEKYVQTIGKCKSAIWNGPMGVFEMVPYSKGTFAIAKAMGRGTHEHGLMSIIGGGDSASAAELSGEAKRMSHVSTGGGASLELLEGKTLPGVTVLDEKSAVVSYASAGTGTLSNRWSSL
#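 Luminescent ATP detection (Kinase-Glo Plus) follows a 60-minute room-temperature incubation, with wells lacking PGK as controls. Buffer: 100 mM TEA (pH 7.6), 5 mM MgCl2, 0.01% Tween-20. Coupling enzyme GAPDH (100 nM final) supplies unstable 1,3-BPG in-well.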
# Pin1 inhibitor: human Pin1 inhibition; Q13526; Pin1 FP peptide displacement, HiFluor488, 10 min; Potency, µM (top dose mostly 115 µM), for inactives: top-dose activity, negative = inhibition, usual class: inhibitors; actives 0.009% (n = 390,000); AID 504891; active = well fitted inhibition curve with a large enough effect in the polarisation, with a control signal flat, not every such curve was filed as active; inconclusive = small, poorly fitted or top-dose-only effect, or effect the other way, or a change in a side signal; inactive = no such curve, though single readings can be large or run the other way; the % refers to the polarisation; also: potency is read from the fitted curve at half-maximal effect
# Target sequence (Q13526 whole entry, looked up): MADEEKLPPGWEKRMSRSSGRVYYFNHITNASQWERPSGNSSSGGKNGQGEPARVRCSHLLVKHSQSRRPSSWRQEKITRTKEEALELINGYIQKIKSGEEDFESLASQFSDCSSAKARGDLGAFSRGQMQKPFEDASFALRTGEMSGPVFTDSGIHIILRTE
# Tb PFK block: inhibitors of T. brucei phosphofructokinase; O15648; T. brucei PFK, ADP-Glo luminescence; Potency, µM (series often up to 57.5 µM), for the others: at the highest dose activity, negative = inhibition, actives largely listed as inhibitors; actives 0.17% (n = 330,000); AID 485367;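 also: potency is read from the fitted curve at half-maximal effect; 0% = uninhibited 1x PFK enzyme wells and -100% = no-enzyme wells; nearly all actives have a fitted effect of over 60% in size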
#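 ADP-Glo luminescence quantified ADP after 45 min at room temperature, with 1.25 nM T. brucei PFK, 0.1 mM ATP and 0.5 mM fructose-6-phosphate in pH 8.0 TEA buffer. qHTS titrations up to 57 µM; curves classified by quality.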
# An asterisk follows results filed as active; i = inactive; ? = inconclusive; . = no result shown. This excerpt belongs to a sample that is enriched for hits. Unless noted, calls follow the shape of the dose curve; as a rule, active = well fitted curve in the direction sought with a large enough effect; inconclusive = small, poorly fitted or top-dose-only effect, or another doubt; inactive = no such curve, though single readings can be large; an effect the other way counts as inactive or inconclusive. Unless noted, % is scaled to controls: 0 for no effect and ±100 for the full control effect.
SMILES,PI5P4Ka inh,PI4K2A block,PGK inhibitor,Pin1 inhibitor,Tb PFK block
O=C1c2ccccc2S(=O)(=O)c2cc(-c3nn[nH]n3)ccc21,-73*,4,-4%,.,.
COC(=O)C[C@H]1CC[C@@H]2[C@H](COc3ccc(NC(=O)C(C)C)cc3C(=O)N2C)O1,.,-2,.,.,.
O=S(=O)(Nc1cc(Sc2ncn[nH]2)c(O)c2ccccc12)c1ccccc1,-90*,-64*,-11%,45µM*,?
CCOC(=O)CSC1=C(C#N)C(=O)NC(c2ccc(OC)cc2)S1 (stereo not drawn),-63*,-14,4%,1%,?
N#C/C(=N\Nc1ccc(Cl)cc1)C(N)=S,?,13,-3%,-7%,3%
O=C1NN(c2ccc(Cl)c(Cl)c2)C(=O)/C1=C/c1ccc(-c2ccccc2C(=O)O)o1,-58*,?,?,.,-17%
Cc1ccc(N(C(=O)CNC(=O)c2ccco2)C(C(=O)NC2CCCCC2)c2cccnc2)c(C)c1 (stereo not drawn),2,-6,-5%,-4%,1%
C=C(C)C(=O)Nc1cccc(C2=NOC3(C2)C[C@@H](C(N)=O)N(C(=O)c2cc([N+](=O)[O-])cc([N+](=O)[O-])c2C)C3)c1 (stereo partly drawn),-4,-4,11µM*,?,?
Cc1ccc(C)c(N2CCN(C(=O)C3CCN(S(=O)(=O)c4cccc5nsnc45)CC3)CC2)c1,-2,-61*,-3%,18%,2%
Cc1ccc(NC(=O)CCc2nc3sc4c(c3c(=O)[nH]2)CCCC4)c(Br)c1,-66*,-26,-6%,39%,0%
Nc1ccc(C(=O)N2CC3CC(CN(Cc4ccccc4)C3)C2)cc1,.,1,.,.,.
O=C(Nc1cccc(S(=O)(=O)NC2=NCCCCC2)c1)c1cc(-c2ccccc2)nc2ccccc12,-1,4,i,23%,0%
COc1cc(/C=C2/SC(=O)NC2=O)ccc1OCc1ccccc1,5,0,1%,7%,1%
Cc1ccc(/C=C/C(=O)O)cc1S(=O)(=O)Nc1ccccc1C(=O)O,-53*,2,-1%,?,?
CC(=O)Nc1ccc(S(=O)(=O)Nc2ccc(C)c(C)c2)cc1,.,.,.,-2%,.
O=C(N/N=C/c1coc2ccccc2c1=O)c1cc(Br)c(O)c(Br)c1,-70*,1,-6%,-6%,-18%
N/C(=N\OC(=O)c1ccccc1)c1ccccn1,?,-67*,?,-8%,?
Oc1ccc(/C=N/N(Cc2ccccc2)c2ccccc2)c(O)c1O,-76*,-5,-7%,-11%,-16%
COc1ccc(CCn2c(C)cc(C(=O)COC(=O)c3ccc(NC(=O)CC#N)cc3)c2C)cc1,-50*,-24,-1%,?,?
C/C(=C1\CCOC(=O)S1)N(C=O)Cc1cnc(C)nc1N,.,-1,.,.,.
Cc1ccc(S(=O)(=O)CCC(=O)Nc2sccc2C#N)cc1,2,0,-2%,10%,0%
CCOc1ccc(C(=O)O/N=C(\N)c2ccccn2)cc1,-79*,-88*,13µM*,0%,?
S=c1[nH]nc(-c2ccccc2Cl)n1/N=C/C=C/c1ccco1,-60*,-6,-3%,?,-10%
O=C1NN(c2cccc(Br)c2)C(=O)/C1=C/c1ccc(-c2cc([N+](=O)[O-])ccc2O)o1,-86*,1,?,?,1%
COc1ccc2ncnc(NCC3CCCO3)c2c1-c1ccc2c(c1)OCO2 (stereo not drawn),.,.,.,-21%,.
SMILES,PI5P4Ka inh,PI4K2A block,PGK inhibitor,Pin1 inhibitor,Tb PFK block
N#C/C(=C/c1ccco1)C(N)=S,-59*,0,-2%,8%,-17%
Cc1nc(C)c(-c2csc(Nc3ccc(O)c(C(=O)O)c3)n2)s1,-74*,1,4%,-6%,0%
Cn1c(-c2ccc(Br)o2)nc2ccccc21,-25,-56*,?,-4%,-19%
Cn1c(=O)[nH]c(=O)c2c1[nH]c(=S)n2Cc1ccc(Cl)cc1,-92*,2,-7%,2%,-16%
[O-]c1c[n+](-c2ccc(-[n+]3cc([O-])on3)cc2)no1,-56*,-8,-11%,-8%,1%
N#Cc1nc(Nc2cc(F)cc(F)c2)c2ncn(CCO)c2n1,.,.,.,14%,.
O=C(COC(=O)c1cccnc1Cl)c1ccc(F)cc1,-3,-7,-8%,1%,2%
O=c1[nH]c(=O)c2[nH]c(=S)n(-c3ccccc3)c2[nH]1,-56*,-9,-8%,-14%,.
COc1cc(C(c2c(C)[nH][nH]c2=O)c2c(C)[nH][nH]c2=O)cc([N+](=O)[O-])c1O,-60*,-18,i,-25%,-10%
COc1cc(N)c2ncccc2c1Br,1,-52*,3%,7%,.
c1ccc(-c2cn3nc4c(nc3n2)CCCC4)cc1,-9,-52*,?,?,-6%
Cc1ccc(S(=O)(=O)N2CCCCC2)cc1NC(=O)Cn1ncc(Cl)c(Cl)c1=O,-52*,?,-19%,?,-8%
Cc1ccc(Nc2nc(=O)c3cccnc3s2)cc1,.,-3,.,0%,-2%
C/C(=N\NC(=O)c1ccc(O)cc1)c1ccc2c(c1)Nc1ccccc1S2,-77*,-2,i,60%,4%
CCOc1ccc(-c2cn3ccccc3n2)cc1,-25,-52*,?,6%,-22%
COc1ccccc1N1CCN(C(=O)c2[nH]c(C(F)(F)F)nc2-c2ccccc2)CC1,-2,-1,.,.,.
C[N+](C)(CCOc1ccccc1)Cc1cccs1,.,0,.,.,.
COc1ccc(-c2nc3ccccc3n2Cc2ccccc2)cc1COc1ccc(NC(C)=O)cc1,.,.,.,14%,.
Cc1cc2nc3c(=O)[nH]c(=O)[nH]c3nc2c([N+](=O)[O-])c1N,-76*,-24,?,.,-8%
CCC(NC(=O)Nc1ccc(O)cc1)(C(F)(F)F)C(F)(F)F,-2,-52*,-9%,-2%,-5%
O=C1CC(c2ccc(Cl)cc2)CC(=O)C1CS(=O)(=O)c1ccccc1 (stereo not drawn),-58*,-14,2%,?,-7%
c1ccc(OCCNc2nc(NCC3CC3)nc3cc(-c4ccccc4)sc23)cc1,.,-3,.,.,.
CCc1ccc(NC(=O)c2cnn3ccccc23)cc1,?,?,-14%,1%,-8%
COc1cc(/C=C/C=C2/CC/C(=C/C=C/c3ccc(O)c(OC)c3)C2=O)ccc1O,-93*,?,?,?,.
Cc1cc(SCc2cccc([N+](=O)[O-])c2)nc(=O)[nH]1,?,-6,0%,7%,-19%
CCCCCCCCCCCCCCC[C@H](O)[C@@H](N)CO,.,1,.,.,.
